# In all, about 8,300 sequences were measured (“log2 fold change of degron read counts, EGFP-low vs EGFP+ sorted cells (limma voom), compound-induced degradation”: median about -1.1, highest 2% from about 3.2 on). Shown is part of a subset that was picked to be rich in the highest values.
# T1: CRBN, Q96SW2
# T1 chain: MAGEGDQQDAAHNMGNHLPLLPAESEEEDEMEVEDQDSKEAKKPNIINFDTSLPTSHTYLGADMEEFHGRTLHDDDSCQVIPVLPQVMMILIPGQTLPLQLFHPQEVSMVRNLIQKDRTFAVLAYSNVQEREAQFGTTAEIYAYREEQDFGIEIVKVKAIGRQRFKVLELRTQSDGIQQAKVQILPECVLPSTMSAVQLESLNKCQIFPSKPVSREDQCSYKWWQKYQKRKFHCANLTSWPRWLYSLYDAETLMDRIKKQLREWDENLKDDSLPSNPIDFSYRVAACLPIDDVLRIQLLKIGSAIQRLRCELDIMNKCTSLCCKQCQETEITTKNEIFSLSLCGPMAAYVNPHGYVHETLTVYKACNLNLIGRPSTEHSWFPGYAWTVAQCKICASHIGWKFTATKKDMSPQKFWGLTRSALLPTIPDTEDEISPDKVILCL
# B1: 46F_47N_49D_50V_52G_53A_54H_55F_67L_, Q9UKT9 (peptide)
# chain: FNCDVCGAHFTQKGNLLRHIKL
# B2: 46F_47L_49P_50Q_52G_53A_54P_55F_67L_, Q9UKT9 (peptide)
# chain: FLCPQCGAPFTQKGNLLRHIKL
# B3: 46L_47R_49N_50Q_52G_53F_54V_55C_67L_, Q9UKT9 (peptide)
# chain: LRCNQCGFVCTQKGNLLRHIKL
# B4: 46F_47G_49E_50I_52G_53A_54F_55F_67L_, Q9UKT9 (peptide)
# chain: FGCEICGAFFTQKGNLLRHIKL
# B5: 46F_47E_49P_50V_52G_53A_54D_55F_67L_, Q9UKT9 (peptide)
# chain: FECPVCGADFTQKGNLLRHIKL
# B6: 46F_47V_49E_50V_52G_53A_54Q_55F_67L_, Q9UKT9 (peptide)
# chain: FVCEVCGAQFTQKGNLLRHIKL
# B7: 46F_47D_49E_50V_52G_53A_54Q_55F_67L_, Q9UKT9 (peptide)
# chain: FDCEVCGAQFTQKGNLLRHIKL
# B8: 46F_47W_49E_50V_52G_53A_54Q_55F_67L_, Q9UKT9 (peptide)
# chain: FWCEVCGAQFTQKGNLLRHIKL
# B9: 46F_47S_49E_50V_52G_53A_54Q_55F_67L_, Q9UKT9 (peptide)
# chain: FSCEVCGAQFTQKGNLLRHIKL
# B10: 46F_47Q_49E_50V_52G_53A_54Q_55F_67L_, Q9UKT9 (peptide)
# chain: FQCEVCGAQFTQKGNLLRHIKL
# B11: 46F_47E_49E_50V_52G_53A_54Q_55F_67L_, Q9UKT9 (peptide)
# chain: FECEVCGAQFTQKGNLLRHIKL
# B12: 46F_47Y_49E_50V_52G_53A_54Q_55F_67L_, Q9UKT9 (peptide)
# chain: FYCEVCGAQFTQKGNLLRHIKL
# B13: 46F_47N_49E_50V_52G_53A_54Q_55F_67L_, Q9UKT9 (peptide)
# chain: FNCEVCGAQFTQKGNLLRHIKL
# B14: 46F_47A_49E_50V_52G_53A_54Q_55F_67L_, Q9UKT9 (peptide)
# chain: FACEVCGAQFTQKGNLLRHIKL
# B15: 46F_47R_49E_50V_52G_53A_54Q_55F_67L_, Q9UKT9 (peptide)
# chain: FRCEVCGAQFTQKGNLLRHIKL
# B16: 46F_47I_49E_50V_52G_53A_54Q_55F_67L_, Q9UKT9 (peptide)
# chain: FICEVCGAQFTQKGNLLRHIKL
# B17: 46F_47H_49E_50V_52G_53A_54Q_55F_67L_, Q9UKT9 (peptide)
# chain: FHCEVCGAQFTQKGNLLRHIKL
# Target: T1, CRBN, Q96SW2
# Assay: log2 fold change of degron read counts, EGFP-low vs EGFP+ sorted cells (limma voom), compound-induced degradation; higher = more compound-induced degradation of the degron-EGFP fusion; degrons are variants of IKZF1/3 zinc finger 2; compound dose not given here
# Conditions: Jurkat, 18 h
# [1] = compound: compound 19 (5-tert-butyl-thalidomide)
# [2] = compound: compound 22 (5-morpholino-thalidomide)
# [3] = compound: compound 33 (diphenyl IMiD analogue)
# 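Further: pooled lentiviral library of zinc finger degron-EGFP fusions in mCherry-positive Jurkat cells, FACS-sorted after compound exposure, with degron abundance counted by next-generation sequencing.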
sequence,measurement,setting,value
B1,log2 fold change of degron read counts,[1],-0.166
same,log2 fold change of degron read counts,[2],-1.87
same,log2 fold change of degron read counts,[3],-1.95
same,log2 fold change of degron read counts,compound: thalidomide,-2.36
B2,log2 fold change of degron read counts,[1],-1.51
same,log2 fold change of degron read counts,[2],-0.398
same,log2 fold change of degron read counts,[3],0.89
same,log2 fold change of degron read counts,compound: thalidomide,0.718
B3,log2 fold change of degron read counts,[1],-1.27
same,log2 fold change of degron read counts,[2],-2.74
same,log2 fold change of degron read counts,[3],-1.29
same,log2 fold change of degron read counts,compound: thalidomide,-1.39
B4,log2 fold change of degron read counts,[1],2.48
same,log2 fold change of degron read counts,[2],1.05
same,log2 fold change of degron read counts,[3],2.58
same,log2 fold change of degron read counts,compound: thalidomide,0.0705
B5,log2 fold change of degron read counts,[1],-1.59
same,log2 fold change of degron read counts,[2],-1.56
same,log2 fold change of degron read counts,[3],2.05
same,log2 fold change of degron read counts,compound: thalidomide,2.24
B6,log2 fold change of degron read counts,[1],0.146
same,log2 fold change of degron read counts,[2],2.74
same,log2 fold change of degron read counts,[3],2.92
same,log2 fold change of degron read counts,compound: thalidomide,2.99
B7,log2 fold change of degron read counts,[1],1.45
same,log2 fold change of degron read counts,[2],0.572
same,log2 fold change of degron read counts,[3],-0.0193
same,log2 fold change of degron read counts,compound: thalidomide,1.19
B8,log2 fold change of degron read counts,[1],3.44
same,log2 fold change of degron read counts,[2],3.79
same,log2 fold change of degron read counts,[3],2.82
same,log2 fold change of degron read counts,compound: thalidomide,2.03
B9,log2 fold change of degron read counts,[1],2.77
same,log2 fold change of degron read counts,[2],2.35
same,log2 fold change of degron read counts,[3],1.32
same,log2 fold change of degron read counts,compound: thalidomide,1.33
B10,log2 fold change of degron read counts,[1],0.659
same,log2 fold change of degron read counts,[2],2.56
same,log2 fold change of degron read counts,[3],2.21
same,log2 fold change of degron read counts,compound: thalidomide,3.77
B11,log2 fold change of degron read counts,[1],-0.548
same,log2 fold change of degron read counts,[2],-1.16
same,log2 fold change of degron read counts,[3],1.28
same,log2 fold change of degron read counts,compound: thalidomide,2.29
B12,log2 fold change of degron read counts,[1],3.53
same,log2 fold change of degron read counts,[2],3.57
same,log2 fold change of degron read counts,[3],2.99
same,log2 fold change of degron read counts,compound: thalidomide,1.94
B13,log2 fold change of degron read counts,[1],2.48
same,log2 fold change of degron read counts,[2],1.07
same,log2 fold change of degron read counts,[3],0.414
same,log2 fold change of degron read counts,compound: thalidomide,0.334
B14,log2 fold change of degron read counts,[1],3.49
same,log2 fold change of degron read counts,[2],2.06
same,log2 fold change of degron read counts,[3],0.981
same,log2 fold change of degron read counts,compound: thalidomide,0.73
B15,log2 fold change of degron read counts,[1],0.18
same,log2 fold change of degron read counts,[2],0.339
same,log2 fold change of degron read counts,[3],1.48
same,log2 fold change of degron read counts,compound: thalidomide,1.56
B16,log2 fold change of degron read counts,[1],-0.278
same,log2 fold change of degron read counts,[2],2.8
same,log2 fold change of degron read counts,[3],2.99
same,log2 fold change of degron read counts,compound: thalidomide,2.69
B17,log2 fold change of degron read counts,[1],1.71
same,log2 fold change of degron read counts,[2],2.6
same,log2 fold change of degron read counts,[3],1.97
same,log2 fold change of degron read counts,compound: thalidomide,0.794

# Reference: the supplement of paper PMC12645437, “Orthogonal IMiD-Degron Pairs Induce Selective Protein Degradation in Cells” (ACS Chemical Biology, 2025)
